Source: ChEMBL document CHEMBL3988442, “University of Dundee, Small-Polar-MMV Screening Library” (2021)

Target: T1, Methionyl-tRNA synthetase, putative (Leishmania donovani (strain BPK282A1)) (UniProt E9BF75)
T1 sequence (whole entry): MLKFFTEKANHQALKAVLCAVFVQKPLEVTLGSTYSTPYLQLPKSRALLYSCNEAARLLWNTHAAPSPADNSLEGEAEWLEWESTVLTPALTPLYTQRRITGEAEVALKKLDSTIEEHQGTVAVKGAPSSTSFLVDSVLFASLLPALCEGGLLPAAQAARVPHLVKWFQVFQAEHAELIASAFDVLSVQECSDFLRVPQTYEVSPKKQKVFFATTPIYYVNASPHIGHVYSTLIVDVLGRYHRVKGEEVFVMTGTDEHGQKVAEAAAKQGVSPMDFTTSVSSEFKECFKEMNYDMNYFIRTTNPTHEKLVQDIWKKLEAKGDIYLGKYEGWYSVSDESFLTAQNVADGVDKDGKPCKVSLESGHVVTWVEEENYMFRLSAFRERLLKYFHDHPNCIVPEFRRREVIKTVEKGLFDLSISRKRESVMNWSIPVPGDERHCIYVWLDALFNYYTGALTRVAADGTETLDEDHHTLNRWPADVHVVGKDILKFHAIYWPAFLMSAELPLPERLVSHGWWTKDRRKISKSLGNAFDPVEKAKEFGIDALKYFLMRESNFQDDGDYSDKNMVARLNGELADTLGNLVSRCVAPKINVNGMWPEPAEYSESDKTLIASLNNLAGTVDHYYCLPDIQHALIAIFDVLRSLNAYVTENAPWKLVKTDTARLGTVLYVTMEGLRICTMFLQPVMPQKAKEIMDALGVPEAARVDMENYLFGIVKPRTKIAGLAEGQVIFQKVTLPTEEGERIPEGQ
Assay: Leishmania donovani Methionine tRNA synthetase (LdMetRS):v7. Dose response assay
Type: functional
Design: conc 80 nM, time 150 minutes
Conditions: MAX_EFFECT 5.420560748

PXC50, < 4:
COc1ccccc1NC(=O)Nc1cc(C(N)=O)ccc1OC
OCCNc1nccc(Nc2ccc(F)c(F)c2)n1
COc1ccccc1NC(=O)Nc1nn(C)c2ccccc12
